Source: PubChem BioAssay (National Center for Advancing Translational Sciences (NCATS))
IDH1 R132H inh: blocks human mutant IDH1 R132H enzyme. IDH1-R132H enzyme, NADPH consumption, diaphorase/resazurin fluorescence. O75874. 390,000 tested, 0.093% active. Potency, µM (highest dose often 76.6 µM), for inactives: top-dose activity change, negative = inhibition, hits mostly inhibitors. AID 602179; also: potency is read from the fitted curve at half-maximal effect; % is scaled to controls: 0 for no effect and ±100 for the full control effect; nearly all actives have a fitted effect of over 65% in size
Target sequence (O75874 whole entry R132H, stated change not applied): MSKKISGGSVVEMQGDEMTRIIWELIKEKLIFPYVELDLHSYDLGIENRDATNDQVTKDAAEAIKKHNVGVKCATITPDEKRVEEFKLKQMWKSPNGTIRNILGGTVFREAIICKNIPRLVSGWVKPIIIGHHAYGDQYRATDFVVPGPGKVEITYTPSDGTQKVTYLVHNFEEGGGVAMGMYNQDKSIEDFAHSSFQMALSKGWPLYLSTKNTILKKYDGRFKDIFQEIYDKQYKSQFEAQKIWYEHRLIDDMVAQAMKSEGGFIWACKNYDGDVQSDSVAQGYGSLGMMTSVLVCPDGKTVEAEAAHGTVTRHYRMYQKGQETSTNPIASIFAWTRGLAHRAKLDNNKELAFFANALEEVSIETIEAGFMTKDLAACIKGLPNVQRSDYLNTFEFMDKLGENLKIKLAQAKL
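IDH1-R132H (0.5 ug/mL) preincubated 30 min with compound, then NADPH (0.016 mM) and alpha-KG (2 mM) added; 80 min at RT, pH 7.5. Remaining NADPH coupled via diaphorase/resazurin to fluorescence (540/590 nm); concentration-response curves normalized to no-enzyme control.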
RGS4 inh: blocks human RGS4-accelerated GTP hydrolysis. Transcreener GDP fluorescence polarization, RGS4-accelerated GTP hydrolysis. Potency, µM (doses to about 114 µM), for inactives: at the top dose activity change, negative = inhibition, usual class: inhibitors. 390,000 tested, 0.039% active; also: potency is read from the fitted curve at half-maximal effect; % is scaled to controls: 0 for no effect and ±100 for the full control effect; nearly all actives have a fitted effect of over 75% in size
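MLSMR compounds (23 nl, pin-transferred) preincubated 10 min at room temperature with a 500nM (2x) first reagent, then RGS4 at 900nM (2x) plus Transcreener GDP mix added; fluorescence polarization (620/688 nm) read before and after 90 min at 30 °C.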
ClpP mod: qHTS Assay for Activators of ClpP; ATP-dependent Clp protease proteolytic subunit (Bacillus subtilis (strain 168)), P80244; purified B. subtilis ClpP, FRET peptide cleavage, 20 min; Potency, µM (series often up to 57.5 µM), for inactives: at the top dose activity change, negative = active; 340,000 tested, 1.9% active; active = well fitted falling curve with a large enough effect; inconclusive = small, poorly fitted or top-dose-only effect; inactive = no such curve, though single readings can be large or run the other way; also: potency is read from the fitted curve at half-maximal effect; the source files actives as falling curves though it sought activators and does not explain the sign; nearly all actives have a fitted effect of over 65% in size
Target sequence (P80244 whole entry, looked up): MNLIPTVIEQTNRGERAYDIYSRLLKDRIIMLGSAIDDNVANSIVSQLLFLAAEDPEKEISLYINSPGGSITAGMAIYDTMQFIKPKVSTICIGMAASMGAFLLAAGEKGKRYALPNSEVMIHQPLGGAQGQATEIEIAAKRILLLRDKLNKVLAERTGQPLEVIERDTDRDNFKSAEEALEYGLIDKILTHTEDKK
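ClpP 10 microg/mL final, pH 8 Tris/KCl buffer with BSA, glycerol, Tween-20; compound pinned in; FRET-FV substrate; RT 20 min; Ex320/Em430; ΔFRET vs ADEP 5.8 microM, DMSO, no enzyme.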
Mito fusion yeast: blocks mitochondrial division or promotes mitochondrial fusion. 320,000 tested, 0.23% active. Potency, µM (series often up to 46.1 µM), for inactives: at the highest dose growth rescue (activation), hits mostly activators. S. cerevisiae fusion-defective mutant growth rescue, CellTiterGlo 48 h. AID 485298; also: potency is read from the fitted curve at half-maximal effect; % of control where 0% means no effect; nearly all actives have a fitted effect of over 45% in size
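Compounds are tested for their ability to restore growth of mitochondrial fusion-defective yeast strains at non-permissive 37C in YPEG medium over 48 hours. Viability is quantified by luciferase luminescence.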
LDHA inh: inhibitors of human lactate dehydrogenase A | activity change, % (values are at about 110 or 230 µM) | 480,000 tested, 0.15% active | purified LDHA, NADH/diaphorase-resazurin fluorescence; stronger effect = lower value; in the data active = activity change below about -30%; inconclusive = mostly about -25% to -30%;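 also: plate controls were DMSO wells for no effect and wells without enzyme for full effect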
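Resorufin fluorescence (ex540/em590), read at 0 and 20 min after diaphorase/resazurin addition, reports the NADH left after a 5 min room-temperature reaction of 2 nM human LDH5 with 0.06 mM NADH and 0.2 mM pyruvate.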
S-ASM inh: human S-ASM enzyme inhibition; P17405; placental ASM, HMU-PC fluorogenic substrate, 60 min; Potency, µM (doses to about 57.5 µM), without a hit: top-dose activity change, negative = inhibition, usual class: inhibitors; 340,000 tested, 0.006% active; also: potency is read from the fitted curve at half-maximal effect
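Human placenta-derived ASM enzyme was preincubated with compound for 10 minutes at room temperature, then given fluorogenic substrate HMU-PC0 (9 uM final) for 60 minutes at 37 °C; a pH 10 stop preceded fluorescence reading at Ex 386/Em 447 nm.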
* marks the source's active call; other numbers are inactive results; [ ] = dose if it differs, or a comment. Shown is part of a subset that was picked to be rich in hits. Unless noted, calls follow the shape of the dose curve; as a rule, active = well fitted curve in the direction sought with a large enough effect; inconclusive = small, poorly fitted or top-dose-only effect, or another doubt; inactive = no such curve, though single readings can be large; an effect the other way counts as inactive or inconclusive.

`N#Cc1ccc(/C=N/Nc2ccc3ccccc3c2)cc1` gave LDHA inh 6.
For CCCNc1c(NC(=O)Nc2ccc(C)c(F)c2)c(=O)oc2ccccc12 the results were LDHA inh -5.
`CC(=O)[C@H](CC(C)C)NC(=O)[C@@H](CC(C)C)NC(=O)[C@H](CC(C)C)NC(=O)OCc1ccccc1` gave RGS4 inh 8.4µM*.
O=C(NCc1ccccc1)N1CCn2c(nc3ccccc32)C1 was read as IDH1 R132H inh -2%, RGS4 inh 35%, ClpP mod 32µM*, Mito fusion yeast 2%, LDHA inh 3 and S-ASM inh -1%.
`Cc1c(C(=O)Nc2cccc(C(F)(F)F)c2)oc2ccc(S(=O)(=O)N3CCOCC3)cc12` gave IDH1 R132H inh 0%, RGS4 inh -5%, ClpP mod 95%, Mito fusion yeast 4%, LDHA inh -4 and S-ASM inh 22µM*.
`CCN(CC)C(=O)c1sc2c(c1C)c(=O)n(CCc1ccccc1)c(=O)n2Cc1ccc(F)cc1Cl` gave IDH1 R132H inh -29%, RGS4 inh -1%, ClpP mod 3% and LDHA inh 2.
Cc1cccc(NC(=O)CCc2c[nH]c3ccccc23)c1C was read as LDHA inh 11.
Cc1ccc2cc3c(nc2c1)N(Cc1ccco1)CC3 was read as IDH1 R132H inh 7%, RGS4 inh inconclusive, ClpP mod 28µM*, Mito fusion yeast 2%, LDHA inh -3 and S-ASM inh 12%.
`CCCCCn1nc(C(=O)Nc2cc(OC)c(OC)cc2C)c2ccccc2c1=O` gave LDHA inh 2.
`COc1cc(Cl)c(C)cc1NC(=O)CCCN1C(=O)CCC1=O` gave IDH1 R132H inh 2%, RGS4 inh -36%, ClpP mod 1%, Mito fusion yeast -2%, LDHA inh 1 and S-ASM inh 0%.
`N#Cc1c(NC(=S)NC(=O)c2ccccc2)sc2c1CCN(CCc1ccccc1)C2` gave Mito fusion yeast 3%.
Screening O=C(c1cc(-c2ccc(Cl)s2)nc2ccccc12)N1CCCC1 returned IDH1 R132H inh 1%, RGS4 inh -29%, ClpP mod 32µM*, LDHA inh 1 and S-ASM inh 35%.
`Cc1cc(=O)oc(C)c1C(=O)Nc1c(C)n(C)n(-c2ccccc2)c1=O` gave IDH1 R132H inh 6%, RGS4 inh -1%, ClpP mod -6%, Mito fusion yeast -2%, LDHA inh -3 and S-ASM inh 6%.
COc1cccc(Cn2c(N)c(C#N)c3nc4ccccc4nc32)c1OC was read as IDH1 R132H inh -2%, RGS4 inh 51%, ClpP mod 13µM*, Mito fusion yeast 5%, LDHA inh 5 and S-ASM inh inactive.
`CCOC(=O)CC1=C(C(=O)OCC)C(c2ccncc2)C(C#N)=C(N)O1` (stereo not drawn) gave IDH1 R132H inh -2%, RGS4 inh 1%, ClpP mod -2%, Mito fusion yeast 0%, LDHA inh -6 and S-ASM inh -1%.
`O=C(NC1CC1)c1cccc(NS(=O)(=O)c2cc(F)cc(F)c2)c1` gave LDHA inh 7.
Cc1nc2cc(NC(=O)c3cc(F)cc(F)c3)ccc2o1 was read as LDHA inh 4.
`COCCn1c(-c2ccc(C)cc2)nc2c(c(=O)c3ccccc3n2C)c1=O` gave IDH1 R132H inh 4%, RGS4 inh 12%, ClpP mod 0%, LDHA inh 1 and S-ASM inh 8%.
c1ccc2c(c1)CCN(c1ncnc3c1[nH]c1ccccc13)C2 was read as IDH1 R132H inh 7%, RGS4 inh 12%, ClpP mod 20µM*, Mito fusion yeast 13%, LDHA inh -15 and S-ASM inh -3%.
`O=C(NCc1ccc(Cl)cc1)c1cc2cccc3c2n1CCS3` gave IDH1 R132H inh -17%, RGS4 inh 5%, ClpP mod 22µM* and LDHA inh -16.
Screening c1cc(OCc2ccc3c(c2)OCCO3)ccc1CNCC1CCCO1 (stereo not drawn) returned LDHA inh 3.
O=C(NCc1ccccn1)c1nn(-c2ccccc2Cl)nc1CO was read as IDH1 R132H inh 0%, RGS4 inh 2%, ClpP mod -1% and LDHA inh 0.
Screening C/C=C(\C)C(=O)O[C@@H]1Cc2c(ccc3ccc(=O)oc23)OC1(C)C returned LDHA inh 14.
For CCN(CC)CCNC(=O)Cn1c(-c2ccccn2)nc2ccccc21 the results were IDH1 R132H inh 17%, RGS4 inh -8%, ClpP mod 14µM*, Mito fusion yeast -2%, LDHA inh -5 and S-ASM inh 2%.
Screening Cn1c(-c2ccccc2)c(CCO)c2ccccc21 returned IDH1 R132H inh 6%, RGS4 inh -38%, ClpP mod 28µM*, Mito fusion yeast 23%, LDHA inh 4 and S-ASM inh 5%.
For CCNC(=O)NC(=O)C(C)N(C)CC(=O)Nc1cccc2ccccc12 (stereo not drawn) the results were LDHA inh -33*.
`COc1cc(C(=O)Nc2cc3c(cc2N2CCCCC2)n(C)c(=O)n3C)cc(OC)c1OC` gave IDH1 R132H inh inconclusive, RGS4 inh -11%, ClpP mod -4%, Mito fusion yeast 13µM*, LDHA inh 5 and S-ASM inh -4%.
For Cc1ccc(N2C(=O)C(CN3CCCCC3)C2c2ccccc2)cc1 (stereo not drawn) the results were IDH1 R132H inh 9%, RGS4 inh 15%, ClpP mod 16µM*, Mito fusion yeast 1%, LDHA inh -10 and S-ASM inh 4%.
Screening CC1(C)Cc2c(C#N)c(N3CCN(C(=O)c4ccco4)CC3)nc(Cc3ccccc3)c2CO1 returned IDH1 R132H inh -1%, RGS4 inh -45%, ClpP mod 28µM*, Mito fusion yeast 0%, LDHA inh -7 and S-ASM inh 8%.
Screening Cc1cc(C)cc(OC(=O)c2cc(-c3ccc4c(c3)OCCO4)on2)c1 returned IDH1 R132H inh -6%, RGS4 inh -17%, ClpP mod 32µM* and LDHA inh -5.
`COc1cc(OC)c(OC)cc1CN1CCN(Cc2ccc(SC)cc2)CC1` gave IDH1 R132H inh 5%, RGS4 inh 17%[56.9 µM], ClpP mod 0%, Mito fusion yeast -4%, LDHA inh -30* and S-ASM inh 1%.
For CCOC(=O)c1ccc(NC(=O)N2CCN(CCc3ccccc3)CC2)cc1 the results were IDH1 R132H inh 3%, RGS4 inh 7%, ClpP mod -3%, Mito fusion yeast -1%, LDHA inh 0 and S-ASM inh 5%.
